Test results reported in PubChem BioAssay AID1159580 (chemical genetic matrix, 2015).
About 2,000 (36%) of roughly 5,500 compounds were called active. Another 18% or so got no clear call; they are omitted. No stated cut-off is given here; in the data, active means normalized growth mostly below about 0.91 (no sharp cut-off); inconclusive means no clear call, values can overlap the other calls; inactive means mostly above about 0.92. The list shows a part of the results.

Experiment: chemical genetic growth profiling, strain panel (AID 1159580);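 further: tested at 20 µM; growth read once vehicle control cultures reached saturation at 30 °C; 1 = growth at the plate median or of vehicle wells; lower values mean less growth of the strain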
Details: growth OD

Measured: normalized growth

CN1C2CC3C[C@H]1C(O3)C2O (some centres undefined)
inactive: S. cerevisiae deletion strains, locus YAL021C, strain ccr4, active compounds read low 1.01 | S. cerevisiae deletion strains, locus YAL026C, strain drs2, active compounds read low 1.02 | S. cerevisiae deletion strains, locus YAL030W, strain snc1, active compounds read low 0.982 | S. cerevisiae deletion strains, locus YBL061C, strain skt5, active compounds read low 1.02 | S. cerevisiae deletion strains, locus YBR009C, strain hhf1, active compounds read low 1.03 | S. cerevisiae deletion strains, locus YBR021W, strain FUR4, active compounds read low 0.99 | S. cerevisiae deletion strains, locus YBR023C, strain chs3, active compounds read low 1.02 | S. cerevisiae deletion strains, locus YBR171W, strain sec66, active compounds read low 1.03 | S. cerevisiae deletion strains, locus YBR229C, strain ROT2, active compounds read low 1.01 | S. cerevisiae deletion strains, locus YBR231C, strain swc5, active compounds read low 1.01 | S. cerevisiae deletion strains, locus YBR279W, strain paf1, active compounds read low 1.01 | S. cerevisiae deletion strains, locus YCL011C, strain gbp2, active compounds read low 1.02 | S. cerevisiae deletion strains, locus YCL016C, strain dcc1, active compounds read low 1.02 | S. cerevisiae deletion strains, locus YCL029C, strain bik1, active compounds read low 1.04 | S. cerevisiae deletion strains, locus YCL061C, strain MRC1, active compounds read low 1.01 | S. cerevisiae deletion strains, locus YCL069W, strain vba3, active compounds read low 1.01 | S. cerevisiae deletion strains, locus YCR088W, strain abp1, active compounds read low 1.02 | S. cerevisiae deletion strains, locus YDL005C, strain med2, active compounds read low 1.02 | S. cerevisiae deletion strains, locus YDL035C, strain GPR1, active compounds read low 1.02 | S. cerevisiae deletion strains, locus YDL040C, strain nat1, active compounds read low 0.997 | S. cerevisiae deletion strains, locus YDL074C, strain BRE1, active compounds read low 1.04 | S. cerevisiae deletion strains, locus YDL101C, strain DUN1, active compounds read low 1.01 | S. cerevisiae deletion strains, locus YDL185W, strain tfp1, active compounds read low 1.04 | S. cerevisiae deletion strains, locus YDL192W, strain arf1, active compounds read low 1.04 | S. cerevisiae deletion strains, locus YDR001C, strain nth1, active compounds read low 1.02 | S. cerevisiae deletion strains, locus YDR069C, strain doa4, active compounds read low 0.971 | S. cerevisiae deletion strains, locus YDR101C, strain arx1, active compounds read low 1.03 | S. cerevisiae deletion strains, locus YDR137W, strain rgp1, active compounds read low 1.02 | S. cerevisiae deletion strains, locus YDR159W, strain sac3, active compounds read low 0.964 | S. cerevisiae deletion strains, locus YDR162C, strain NBP2, active compounds read low 1.01 | S. cerevisiae deletion strains, locus YDR195W, strain ref2 0.995 | S. cerevisiae deletion strains, locus YDR297W, strain sur2, active compounds read low 0.958 | S. cerevisiae deletion strains, locus YDR318W, strain mcm21, active compounds read low 1.03 | S. cerevisiae deletion strains, locus YDR334W, strain swr1, active compounds read low 1.02 | S. cerevisiae deletion strains, locus YDR335W, strain msn5, active compounds read low 0.982 | S. cerevisiae deletion strains, locus YDR388W, active compounds read low 1.03 | S. cerevisiae deletion strains, locus YDR392W, strain spt3, active compounds read low 0.985 | S. cerevisiae deletion strains, locus YDR502C, strain sam2, active compounds read low 1.02 | S. cerevisiae deletion strains, locus YEL003W, strain gim4, active compounds read low 1.02 | S. cerevisiae deletion strains, locus YEL037C, strain rad23, active compounds read low 1.02 | S. cerevisiae deletion strains, locus YEL061C, strain CIN8 (second series), active compounds read low 1.03 | S. cerevisiae deletion strains, locus YEL061C, strain CIN8, active compounds read low 1.01 | S. cerevisiae deletion strains, locus YER015W, strain faa2, active compounds read low 1.01 | S. cerevisiae deletion strains, locus YER016W, strain bim1, active compounds read low 1.01 | S. cerevisiae deletion strains, locus YER110C, active compounds read low 1.04 | S. cerevisiae deletion strains, locus YER111C, strain swi4, active compounds read low 1.02 | S. cerevisiae deletion strains, locus YER155C, strain BEM2 (second series), active compounds read low 0.994 | S. cerevisiae deletion strains, locus YER155C, strain BEM2, active compounds read low 1 | S. cerevisiae deletion strains, locus YER167W, strain BCK2, active compounds read low 1.01 | S. cerevisiae deletion strains, locus YFR010W, strain ubp6, active compounds read low 1.03 | S. cerevisiae deletion strains, locus YGL078C, strain dbp3, active compounds read low 1.02 | S. cerevisiae deletion strains, locus YGL086W, strain mad1, active compounds read low 1 | S. cerevisiae deletion strains, locus YGL167C, strain pmr1, active compounds read low 1.02 | S. cerevisiae deletion strains, locus YGL173C, strain kem1, active compounds read low 1.02 | S. cerevisiae deletion strains, locus YGL227W, strain vid30, active compounds read low 1.01 | S. cerevisiae deletion strains, locus YGL240W, strain doc1, active compounds read low 0.972 | S. cerevisiae deletion strains, locus YGL248W, strain PDE1, active compounds read low 1.01 | S. cerevisiae deletion strains, locus YGL253W, strain hxk2, active compounds read low 1.01 | S. cerevisiae deletion strains, locus YGR078C, strain PAC10, active compounds read low 1.02 | S. cerevisiae deletion strains, locus YGR135W, strain pre9, active compounds read low 1.02 | S. cerevisiae deletion strains, locus YGR252W, strain gcn5, active compounds read low 1.02 | S. cerevisiae deletion strains, locus YHR013C, strain ard1, active compounds read low 1.01 | S. cerevisiae deletion strains, locus YHR027C, strain rpn1, active compounds read low 1 | S. cerevisiae deletion strains, locus YHR030C, strain SLT2, active compounds read low 1.01 | S. cerevisiae deletion strains, locus YHR079C, strain IRE1 (second series), active compounds read low 1.03 | S. cerevisiae deletion strains, locus YHR094C, strain hxt1, active compounds read low 1.03 | S. cerevisiae deletion strains, locus YHR129C, strain ARP1, active compounds read low 1 | S. cerevisiae deletion strains, locus YHR142W, strain chs7, active compounds read low 1.04 | S. cerevisiae deletion strains, locus YHR200W, strain rpn10, active compounds read low 1.02 | S. cerevisiae deletion strains, locus YIL066C, strain RNR3, active compounds read low 1.01 | S. cerevisiae deletion strains, locus YIL073C, strain SPO22, active compounds read low 1.08 | S. cerevisiae deletion strains, locus YIL125W, strain kgd1, active compounds read low 1.02 | S. cerevisiae deletion strains, locus YIR030C, strain dcg1, active compounds read low 1.03 | S. cerevisiae deletion strains, locus YJL092W, strain hpr5, active compounds read low 1.02 | S. cerevisiae deletion strains, locus YJL095W, strain BCK1 (second series), active compounds read low 0.985 | S. cerevisiae deletion strains, locus YJL095W, strain BCK1, active compounds read low 1.01 | S. cerevisiae deletion strains, locus YJL115W, strain asf1, active compounds read low 1.03 | S. cerevisiae deletion strains, locus YJL129C, strain trk1, active compounds read low 1.04 | S. cerevisiae deletion strains, locus YJL134W, strain LCB3, active compounds read low 1.01 | S. cerevisiae deletion strains, locus YJL154C, strain vps35, active compounds read low 1.01 | S. cerevisiae deletion strains, locus YJL164C, strain tpk1, active compounds read low 0.999 | S. cerevisiae deletion strains, locus YJL166W, strain qcr8, active compounds read low 0.996 | S. cerevisiae deletion strains, locus YJL168C, strain set2, active compounds read low 1.02 | S. cerevisiae deletion strains, locus YJL187C, strain SWE1 (second series), active compounds read low 1.01 | S. cerevisiae deletion strains, locus YJL187C, strain SWE1, active compounds read low 0.969 | S. cerevisiae deletion strains, locus YJR043C, strain POL32, active compounds read low 0.999 | S. cerevisiae deletion strains, locus YJR075W, strain HOC1, active compounds read low 1.01 | S. cerevisiae deletion strains, locus YKL009W, strain mrt4, active compounds read low 1.02 | S. cerevisiae deletion strains, locus YKL068W, active compounds read low 1.03 | S. cerevisiae deletion strains, locus YKL085W, strain MDH1 (second series), active compounds read low 1.01 | S. cerevisiae deletion strains, locus YKL085W, strain MDH1, active compounds read low 1.01 | S. cerevisiae deletion strains, locus YKL160W, strain elf1, active compounds read low 1 | S. cerevisiae deletion strains, locus YKL190W, strain CNB1, active compounds read low 1.01 | S. cerevisiae deletion strains, locus YKR001C, strain vps1, active compounds read low 1.03 | S. cerevisiae deletion strains, locus YKR026C, strain gcn3, active compounds read low 1.01 | S. cerevisiae deletion strains, locus YKR091W, strain srl3, active compounds read low 1.01 | S. cerevisiae deletion strains, locus YLL001W, strain dnm1, active compounds read low 1.03 | S. cerevisiae deletion strains, locus YLL026W, active compounds read low 1.01 | S. cerevisiae deletion strains, locus YLL041C, strain sdh2, active compounds read low 0.997 | S. cerevisiae deletion strains, locus YLR027C, strain aat2, active compounds read low 0.975 | S. cerevisiae deletion strains, locus YLR039C, strain RIC1, active compounds read low 1.07 | S. cerevisiae deletion strains, locus YLR058C, strain SHM2, active compounds read low 1.01 | S. cerevisiae deletion strains, locus YLR102C, strain apc9, active compounds read low 1.04 | S. cerevisiae deletion strains, locus YLR221C, strain rsa3, active compounds read low 1.01 | S. cerevisiae deletion strains, locus YLR258W, strain gsy2, active compounds read low 0.983 | S. cerevisiae deletion strains, locus YLR262C, strain YPT6 (second series), active compounds read low 1.05 | S. cerevisiae deletion strains, locus YLR262C, strain YPT6, active compounds read low 1.08 | S. cerevisiae deletion strains, locus YLR268W, strain sec22, active compounds read low 1.03 | S. cerevisiae deletion strains, locus YLR320W, strain mms22, active compounds read low 1.02 | S. cerevisiae deletion strains, locus YLR330W, strain CHS5, active compounds read low 1.01 | S. cerevisiae deletion strains, locus YLR342W, strain FKS1 (second series), active compounds read low 1 | S. cerevisiae deletion strains, locus YLR342W, strain FKS1, active compounds read low 1.01 | S. cerevisiae deletion strains, locus YLR357W, strain rsc2, active compounds read low 1.03 | S. cerevisiae deletion strains, locus YLR370C, strain arc18, active compounds read low 0.979 | S. cerevisiae deletion strains, locus YLR371W, strain rom2, active compounds read low 1.02 | S. cerevisiae deletion strains, locus YLR384C, strain iki3, active compounds read low 1 | S. cerevisiae deletion strains, locus YLR418C, strain cdc73, active compounds read low 1.03 | S. cerevisiae deletion strains, locus YML016C, strain PPZ1, active compounds read low 1.02 | S. cerevisiae deletion strains, locus YML032C, strain rad52, active compounds read low 1.02 | S. cerevisiae deletion strains, locus YML120C, strain ndi1, active compounds read low 1.03 | S. cerevisiae deletion strains, locus YML124C, strain tub3, active compounds read low 1.03 | S. cerevisiae deletion strains, locus YMR058W, strain fet3, active compounds read low 1.02 | S. cerevisiae deletion strains, locus YMR078C, strain ctf18, active compounds read low 1.03 | S. cerevisiae deletion strains, locus YMR125W, strain sto1, active compounds read low 1.01 | S. cerevisiae deletion strains, locus YMR129W, active compounds read low 0.986 | S. cerevisiae deletion strains, locus YMR205C, strain PFK2, active compounds read low 0.974 | S. cerevisiae deletion strains, locus YMR223W, strain ubp8, active compounds read low 1.03 | S. cerevisiae deletion strains, locus YMR231W, strain pep5, active compounds read low 0.988 | S. cerevisiae deletion strains, locus YMR307W, strain GAS1, active compounds read low 0.99 | S. cerevisiae deletion strains, locus YNL067W, strain RPL9B, active compounds read low 1 | S. cerevisiae deletion strains, locus YNL071W, strain lat1, active compounds read low 1.02 | S. cerevisiae deletion strains, locus YNL153C, strain GIM3, active compounds read low 1.01 | S. cerevisiae deletion strains, locus YNL209W, strain ssb2, active compounds read low 1.01 | S. cerevisiae deletion strains, locus YNL233W, strain BNI4, active compounds read low 1.01 | S. cerevisiae deletion strains, locus YNL248C, strain rpa49, active compounds read low 1.02 | S. cerevisiae deletion strains, locus YNL250W, strain rad50, active compounds read low 1.03 | S. cerevisiae deletion strains, locus YNL271C, strain bni1, active compounds read low 1.03 | S. cerevisiae deletion strains, locus YNL298W, strain CLA4, active compounds read low 1.02 | S. cerevisiae deletion strains, locus YNL307C, strain MCK1, active compounds read low 1.05 | S. cerevisiae deletion strains, locus YNL322C, strain KRE1 (second series), active compounds read low 1.02 | S. cerevisiae deletion strains, locus YNR049C, strain mso1, active compounds read low 0.982 | S. cerevisiae deletion strains, locus YNR052C, strain pop2, active compounds read low 1.01 | S. cerevisiae deletion strains, locus YOL012C, strain htz1 1.37 | S. cerevisiae deletion strains, locus YOL147C, strain pex11, active compounds read low 1.03 | S. cerevisiae deletion strains, locus YOR001W, strain rrp6, active compounds read low 0.987 | S. cerevisiae deletion strains, locus YOR061W, strain CKA2, active compounds read low 1.02 | S. cerevisiae deletion strains, locus YOR069W, strain VPS5, active compounds read low 1.01 | S. cerevisiae deletion strains, locus YOR070C, strain gyp1, active compounds read low 1.01 | S. cerevisiae deletion strains, locus YOR080W, strain dia2, active compounds read low 1.02 | S. cerevisiae deletion strains, locus YOR083W, strain WHI5, active compounds read low 1 | S. cerevisiae deletion strains, locus YOR106W, strain vam3, active compounds read low 1.03 | S. cerevisiae deletion strains, locus YOR136W, strain idh2, active compounds read low 1.03 | S. cerevisiae deletion strains, locus YOR144C, strain elg1, active compounds read low 1.03 | S. cerevisiae deletion strains, locus YOR184W, strain ser1, active compounds read low 1.04 | S. cerevisiae deletion strains, locus YOR265W, strain rbl2, active compounds read low 1.01 | S. cerevisiae deletion strains, locus YOR270C, strain vph1, active compounds read low 1.04 | S. cerevisiae deletion strains, locus YOR290C, strain snf2, active compounds read low 0.99 | S. cerevisiae deletion strains, locus YOR316C, strain cot1, active compounds read low 1.04 | S. cerevisiae deletion strains, locus YPL051W, strain arl3, active compounds read low 1.01 | S. cerevisiae deletion strains, locus YPL078C, strain atp4, active compounds read low 1.02 | S. cerevisiae deletion strains, locus YPL106C, strain sse1, active compounds read low 0.995 | S. cerevisiae deletion strains, locus YPL240C, strain hsp82, active compounds read low 0.997 | S. cerevisiae deletion strains, locus YPL241C, strain CIN2, active compounds read low 1.01 | S. cerevisiae deletion strains, locus YPR119W, strain clb2, active compounds read low 1.03 | S. cerevisiae deletion strains, locus YPR141C, strain kar3, active compounds read low 1.04 | S. cerevisiae deletion strains, locus YPR163C, strain tif3, active compounds read low 1.04 | S. cerevisiae deletion strains, locus YPR167C, strain met16, active compounds read low 1.02 | S. cerevisiae deletion strains, strain wtn01, active compounds read low 1.04 | S. cerevisiae strains, strain wild type, active compounds read low 1.02
